The results in this text go back to PubChem BioAssay.

As usually defined, the inhibition is the drop in the measured response relative to a control, in per cent.

Values without a mark were called inactive. How the calls were made is not given here.

Chain of Pantothenate synthetase (Mycobacterium tuberculosis (strain ATCC 25618 / H37Rv)) (P9WIL5 whole entry, looked up): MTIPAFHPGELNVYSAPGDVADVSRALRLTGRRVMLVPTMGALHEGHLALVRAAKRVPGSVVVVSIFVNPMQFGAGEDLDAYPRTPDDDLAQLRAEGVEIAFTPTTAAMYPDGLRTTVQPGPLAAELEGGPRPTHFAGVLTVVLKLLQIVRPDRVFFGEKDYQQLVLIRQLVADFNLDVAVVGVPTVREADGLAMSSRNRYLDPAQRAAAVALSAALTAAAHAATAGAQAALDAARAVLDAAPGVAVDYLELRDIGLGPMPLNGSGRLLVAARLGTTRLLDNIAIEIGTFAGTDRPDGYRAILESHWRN

This test addresses Pantothenate synthetase (Mycobacterium tuberculosis (strain ATCC 25618 / H37Rv)) (UniProt P9WIL5). Description: Coupled enzyme confirmation of inhibitors against recombinant Mtb PanC (AID 375).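 Further: 0% = full reaction with vehicle and 100% = no enzyme background.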 The conditions noted are these: coupled enzyme assay; at 10 µM, stronger effect = higher value.
Consider `C=CCN(CC=C)C(=O)CN1C(=O)c2ccccc2C1=O`, for which the inhibition was 0%. The result for `Cc1cc(C)n(Cc2cc(C)c(Cn3nc(C)cc3C)cc2C)n1` reads 3%.

Turning to `CN=C(Nc1ccc2c(c1)OCO2)SC1CC(=O)N(c2ccccc2)C1=O` (stereo not given), the inhibition is 0%. Regarding `CC(C(=O)NCCCN1CCOCC1)n1cccc1C(=O)c1ccccc1` (stereo not given), the inhibition is 0%. To `O=C(Nc1ccccc1C(=O)O)c1cccc(NC(=O)c2ccc(Br)o2)c1` belongs 0%; to `Cc1cccc2sc(NC(=O)CN(C)S(=O)(=O)c3cccs3)nc12`, 2%. To `CCOC(=O)C1CCCN(C(=O)c2cc3c(C)nc4ccccc4c3o2)C1` (stereo not given) belongs 7%. With `CN(C)S(=O)(=O)N1CCN(c2cccc(Cl)c2)CC1`, the inhibition was 0%.

As for `Fc1c(F)c(F)c(CSc2nc3ccccc3[nH]2)c(F)c1F`, the inhibition is 3%. As for `CCN(CC)CCN1C(=O)C(=O)/C(=C(/O)c2c(C)[nH]c(C(=O)OC)c2C)C1c1ccccc1OC` (stereo not given), the inhibition was 0%.

On to `COc1ccc(C(C(C(=O)c2ccco2)N2CCOCC2)N2CCOCC2)cc1` (stereo not given), for which the inhibition was 11%. To `Cn1c(C(=O)NCCCN2CCCCCC2)cc2c(=O)n(C)c3ccccc3c21` belongs 0%. To `Cc1ccc(Oc2ccc(-c3nc(N)nc(N)n3)cc2)cc1` belongs 7%; to `CN(C1CCCCC1)S(=O)(=O)c1ccc(NC(=O)c2ccco2)cc1`, 0%. In the case of `O=C(CSc1ncccn1)NCc1ccccc1`, the inhibition is 0%. To `Cc1cc(NC(=O)CCC(=O)N(CC(=O)NC2CCCC2)Cc2ccc(F)cc2)no1` belongs 0%; to `CCOC(=O)N1CCN(C(=O)CN(c2ccc(C)cc2)S(=O)(=O)c2c(C)noc2C)CC1`, 0%; to `COC(=O)C1(C)NC(c2cccs2)C2C(=O)N(c3ccccc3F)C(=O)C21` (stereo not given), 0%. The result for `CCCCn1c(=O)[nH]c(=O)c2c1nc(-c1ccncc1)n2CCOC` reads 1%. Take `CSc1ccccc1NS(=O)(=O)c1ccccc1`: the inhibition is 3%. The result for `CC(=O)c1cccc(S(=O)(=O)N2CCC(n3nnc4cc(F)ccc43)CC2)c1` reads 0%; that for `Cn1c(SCC(=O)N2CCN(c3cccc(Cl)c3)CC2)nnc1-c1ccncc1`, 0%. To `Cc1c(O)c(CN2CCCC(C)C2)cc2c3c(c(=O)oc12)CCC3` (stereo not given) belongs 9%; to `COc1ccccc1OCc1ccc(C(=O)OCC2CCCO2)o1` (stereo not given), 0%; to `COc1cc(OC)c(C2C(C#N)=C(N)OC3=C2C(=O)CC(C)(C)C3)cc1OC` (stereo not given), 1%.

Take `O=C(Nc1ccccc1)C1=C(O)CC(c2ccoc2)CC1=Nc1ccccc1` (stereo not given): the inhibition is 0%. To `CC(C)CCn1c(N)c(S(=O)(=O)c2cccs2)c2nc3ccccc3nc21` belongs 0%; to `COC(=O)COc1cccc(NC(=O)COc2ccccc2)c1`, 2%; to `COCC(=O)N(C)c1nnc(-c2ccccn2)s1`, 2%. To `Cc1c(C#N)sc2nc(-c3ccccc3)nc(N3CCCC3)c12` belongs 0%; to `Cc1ccccc1NC(=O)C1CCN(c2cnccn2)CC1`, 0%. Consider `CCOc1ccccc1N1Cc2cc(C)c(C)cc2C1`, for which the inhibition is 0%. To `Cc1cccc(C(=O)O)c1NC(=O)c1ccc(F)cc1` belongs 1%. For the compound `O=C(NCc1cccnc1)c1ccccc1Br`, the inhibition is 7%.

Consider `Cn1c(-c2ccccc2)c(CCO)c2ccccc21`, for which the inhibition is 9%.

Consider `O=C(Oc1cc2oc(=O)c3c(c2cc1Cl)CCCC3)c1ccco1`, for which the inhibition is 0%. To `COc1ccc(CN2C(=O)c3cccnc3C2Nc2cc(Cl)ccc2OC)cc1` (stereo not given) belongs 3%. The result for `COc1ccc(Cn2nnnc2CN2CCOCC2)cc1` reads 6%; that for `O=C(c1ccc2c(c1)OCCO2)N1CCCCC1`, 1%; that for `Fc1cccc(Nc2ncnc3c2cnn3-c2ccccc2)c1`, 2%.
